The results in this text go back to PubChem BioAssay (EPA / NIEHS).

Read-out in experiment [1]: Interferon-gamma inducible Protein 10 (IP10), CXCL10 (gene 3627)
The experiment in a line: BSK_hDFCGF_IP10: BioMAP Diversity Plus: hDFCGF Assay for Interferon-gamma inducible Protein 10 (IP10) Biomarker Activity (AID 2283053). To be noted: primary human foreskin fibroblasts; actives raise or lower the signal. Summed up: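 Human foreskin fibroblast primary cells (hDFCGF system) were dosed with chemical and assayed at 24 h; IP-10 measured by ELISA. Activity fitted bidirectionally relative to DMSO negative control as baseline.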

Read-out in experiment [2]: Urokinase-type plasminogen activator receptor (uPAR), PLAUR (gene 5329)
The experiment is described as follows: BSK_CASM3C_uPAR: BioMAP Diversity Plus: CASM3C Assay for Urokinase-type plasminogen activator receptor (uPAR) Biomarker Activity (AID 2283054).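 Further: cell-surface uPAR protein level quantified by ELISA.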 The note with it: primary human coronary artery smooth muscle cells; actives raise or lower the signal.

Read-out in experiment [3]: Vascular cell adhesion molecule 1 (VCAM1), VCAM1 (gene 7412)
The experiment in a line: BSK_CASM3C_VCAM1: BioMAP Diversity Plus: CASM3C Assay for Vascular cell adhesion molecule 1 (VCAM1) Biomarker Activity (AID 2283055).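 Further: VCAM-1 protein level quantified by ELISA on the cells.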 The note with it: primary human coronary artery smooth muscle cells; actives raise or lower the signal.

Read-out in experiment [4]: Epidermal growth factor receptor (EGFR), EGFR (gene 1956)
The experiment is described as follows: BSK_hDFCGF_EGFR: BioMAP Diversity Plus: hDFCGF Assay for Epidermal growth factor receptor (EGFR) Biomarker Activity (AID 2283057). To be noted: primary human foreskin fibroblasts; actives raise or lower the signal. In outline:
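Primary human foreskin fibroblasts were exposed to compound for 24 h, after which cell-surface EGFR was quantified by ELISA. Activity was fitted bidirectionally against the DMSO negative control as baseline.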

Read-out in experiment [5]: Interleukin-8 (IL8), CXCL8 (gene 3576)
The experiment is described as follows: BSK_hDFCGF_IL8: BioMAP Diversity Plus: hDFCGF Assay for Interleukin-8 (IL8) Biomarker Activity (AID 2283058). To be noted: primary human foreskin fibroblasts; actives raise or lower the signal. In outline: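 ELISA read-out of IL-8 from primary human foreskin fibroblast cultures taken 24 h after dosing; values are bidirectional fits relative to DMSO vehicle.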

A short description of experiment [6]: BSK_hDFCGF_Proliferation: Cell Proliferation Assessment in the BioMAP Diversity Plus: hDFCGF Assay (AID 2283059).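 Further: curves fitted for both rise and fall of signal versus DMSO baseline.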 To be noted: primary human foreskin fibroblasts. Summed up:
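This proliferation readout used SRB total-protein staining of human foreskin fibroblasts […], normalized to DMSO with bidirectional curve fitting.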

Read-out in experiment [7]: Macrophage colony-stimulating factor (MCSF), CSF1 (gene 1435)
The experiment in a line: BSK_hDFCGF_MCSF: BioMAP Diversity Plus: hDFCGF Assay for Macrophage colony-stimulating factor (MCSF) Biomarker Activity (AID 2283060). The note with it: primary human foreskin fibroblasts; actives raise or lower the signal. Summed up:
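ELISA read-out of M-CSF in human dermal foreskin fibroblast cultures, 24 h after chemical dosing; gain or loss of signal fitted bidirectionally relative to DMSO baseline.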

The nature of experiment [8]: BSK_hDFCGF_SRB: Viability Assessment in the BioMAP Diversity Plus: hDFCGF Assay (AID 2283061).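 Further: cells exposed to compound for 24 h before the read.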 The note with it: primary human foreskin fibroblasts. Summed up:
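Primary human foreskin fibroblasts; 24 h post-dose; fixed 10% TCA, stained 0.1% SRB, A560 read; total protein as overt cytotoxicity measure; curves fit bidirectionally vs DMSO control.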

Read-out in experiment [9]: TIMP metallopeptidase inhibitor 1 (TIMP1), TIMP1 (gene 7076)
The experiment is described as follows: BSK_hDFCGF_TIMP1: BioMAP Diversity Plus: hDFCGF Assay for TIMP metallopeptidase inhibitor 1 (TIMP1) Biomarker Activity (AID 2283062). To be noted: primary human foreskin fibroblasts; actives raise or lower the signal. In outline:
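ELISA readout of TIMP-1 from human dermal foreskin fibroblast cultures 24 h post-dosing. Curves were fitted in both directions against DMSO baseline, with SRB total-protein staining in parallel cultures as a cytotoxicity check.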

Read-out in experiment [10]: Monokine induced gamma interferon (MIG), CXCL9 (gene 4283)
The experiment is described as follows: BSK_hDFCGF_MIG: BioMAP Diversity Plus: hDFCGF Assay for Monokine induced gamma interferon (MIG) Biomarker Activity (AID 2283063). To be noted: primary human foreskin fibroblasts; actives raise or lower the signal. Summed up: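 Fibroblasts (human foreskin, primary) dosed, 24 h, MIG by ELISA; fit bidirectional vs DMSO.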

Read-out in experiment [11]: Matrix Metallopeptidase 1 (MMP1), MMP1 (gene 4312)
The experiment is described as follows: BSK_hDFCGF_MMP1: BioMAP Diversity Plus: hDFCGF Assay for Matrix Metallopeptidase 1 (MMP1) Biomarker Activity (AID 2283064). The note with it: primary human foreskin fibroblasts; actives raise or lower the signal. Summed up:
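Primary human foreskin fibroblasts exposed to chemicals for 24 h; MMP1 measured by ELISA. Cytotoxicity tracked by SRB staining in parallel cultures; bidirectional fit relative to DMSO.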

Read-out in experiment [12]: Vascular cell adhesion molecule 1 (VCAM1), VCAM1 (gene 7412)
The experiment is described as follows: BSK_hDFCGF_VCAM1: BioMAP Diversity Plus: hDFCGF Assay for Vascular cell adhesion molecule 1 (VCAM1) Biomarker Activity (AID 2283065).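 On AC50: VCAM-1 protein level quantified by ELISA after 24 h chemical exposure.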 The note with it: primary human foreskin fibroblasts; actives raise or lower the signal. In outline: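 ELISA read-out of VCAM-1 on human skin fibroblasts, 24 h post-dose; gain or loss of signal fitted bidirectionally against DMSO baseline.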

Read-out in experiment [13]: Plasminogen activator inhibitor-1 (PAI1), SERPINE1 (gene 5054)
The experiment is described as follows: BSK_hDFCGF_PAI1: BioMAP Diversity Plus: hDFCGF Assay for Plasminogen activator inhibitor-1 (PAI1) Biomarker Activity (AID 2283066). To be noted: primary human foreskin fibroblasts; actives raise or lower the signal. Summed up: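 Human foreskin fibroblasts in the hDFCGF system were dosed with compound for 24 h; PAI-1 was quantified by ELISA. Bidirectional curve fitting used DMSO as negative control and baseline.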

Read-out in experiment [14]: Intercellular Adhesion Molecule 1 (ICAM1), ICAM1 (gene 3383)
The experiment in a line: BSK_KF3CT_ICAM1: BioMAP Diversity Plus: KF3CT Assay for Intercellular Adhesion Molecule 1 (ICAM1) Biomarker Activity (AID 2283067). The note with it: primary human keratinocytes with fibroblasts; actives raise or lower the signal. Summed up: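 ELISA readout of ICAM-1; KF3CT human skin co-culture (keratinocytes + foreskin fibroblasts), 24 h post-dose; gain/loss fit vs DMSO baseline.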

Read-out in experiment [15]: Interferon-gamma inducible Protein 10 (IP10), CXCL10 (gene 3627)
The experiment in a line: BSK_KF3CT_IP10: BioMAP Diversity Plus: KF3CT Assay for Interferon-gamma inducible Protein 10 (IP10) Biomarker Activity (AID 2283068). To be noted: primary human keratinocytes with fibroblasts; actives raise or lower the signal. Summed up:
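Signal is secreted/surface IP-10 by ELISA in a human primary skin co-culture of keratinocytes and foreskin fibroblasts, taken 24 h post-dosing; DMSO served as negative control.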

A short description of experiment [16]: BSK_KF3CT_SRB: Viability Assessment in the BioMAP Diversity Plus: KF3CT Assay (AID 2283069).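 Further: total protein by sulforhodamine B staining as a cytotoxicity measure; read 24 h after compound addition.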 To be noted: primary human keratinocytes with fibroblasts. Summed up:
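Human keratinocyte and foreskin fibroblast co-culture exposed to chemical for 24 h. Total protein measured in parallel cultures by 0.1% sulforhodamine B staining after 10% TCA fixation, read at 560 nm; bidirectional fit relative to DMSO.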

Read-out in experiment [17]: Interleukin-1 alpha (IL1a), IL1A (gene 3552)
The experiment is described as follows: BSK_KF3CT_IL1a: BioMAP Diversity Plus: KF3CT Assay for Interleukin-1 alpha (IL1a) Biomarker Activity (AID 2283070). To be noted: primary human keratinocytes with fibroblasts; actives raise or lower the signal. Summed up:
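Primary human keratinocyte plus foreskin fibroblast co-culture, dosed and measured at 24 h in 96-well plates. IL-1a level quantified by ELISA; bidirectional fit relative to DMSO.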

Read-out in experiment [18]: TIMP metallopeptidase inhibitor 2 (TIMP2), TIMP2 (gene 7077)
The experiment in a line: BSK_KF3CT_TIMP2: BioMAP Diversity Plus: KF3CT Assay for TIMP metallopeptidase inhibitor 2 (TIMP2) Biomarker Activity (AID 2283071). To be noted: primary human keratinocytes with fibroblasts; actives raise or lower the signal. Summed up: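 Human primary keratinocyte/foreskin fibroblast co-culture dosed with chemical and sampled at 24 h. TIMP-2 levels quantified by ELISA; bidirectional fitting against DMSO negative control as baseline.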

Read-out in experiment [19]: Transforming growth factor beta 1 (TGFb1), TGFB1 (gene 7040)
The experiment is described as follows: BSK_KF3CT_TGFb1: BioMAP Diversity Plus: KF3CT Assay for Transforming growth factor beta 1 (TGFb1) Biomarker Activity (AID 2283072). To be noted: primary human keratinocytes with fibroblasts; actives raise or lower the signal. In outline:
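Human keratinocyte plus foreskin fibroblast primary co-culture, dosed with chemical for 24 h. TGF-b1 quantified by ELISA. Activity fitted bidirectionally against DMSO negative control as baseline.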

Calls of active or inactive are those of the source. How the source made its calls: active means hit-call score of the fitted dose curve at least 0.9, where 1 is the maximum; inactive means score below 0.9.

As for `CCCCC(CC)COC(=O)/C=C\C(=O)OCC(CC)CCCC` (configuration not stated), the result in experiment [1], in experiment [2], in experiment [4], in experiment [5], in experiment [7] and in experiment [8] was inactive. For the same molecule, the result in experiment [9], in experiment [10], in experiment [11], in [12], in experiment [14] and in [15] was inactive. For the same molecule, the outcome in [16], in experiment [17], in experiment [18] and in experiment [19] was inactive. Further, the AC50 is 20 µM (active) in experiment [3], 10.5 µM (active) in experiment [6] and 7.23 µM (active) in experiment [13].
With `O=C1OC2(c3cc(Br)c(O)c(Br)c3Oc3c2cc(Br)c(O)c3Br)c2c(Cl)c(Cl)c(Cl)c(Cl)c21`, the AC50 in experiment [1] was 20.8 µM (active); in experiment [3], 9.53 µM (active); in experiment [4], 1.96 µM (active); in [5], 22 µM (active); in experiment [6], 4.03 µM (active); in experiment [7] it was 1.56 µM (active). The AC50 in [8] was 6.54 µM (active); in [9], 11.5 µM (active); in [10], 11.6 µM (active); in experiment [11], 3.42 µM (active); in experiment [12], 4.38 µM (active); in [13], 2.43 µM (active). Further, the AC50 in [14] was 8.86 µM (active); in [15], 7.41 µM (active); in experiment [16], 4.07 µM (active); in experiment [17], 3.69 µM (active); in experiment [18], 1.6 µM (active); in experiment [19] it was 0.979 µM (active). Also, the outcome in [2] was inactive.
Turning to `CCc1c(C)cc(N)c(CC)c1N`, the outcome in [1], in [2], in experiment [3], in [4], in experiment [5] and in [6] was inactive. Moreover, the outcome in experiment [7], in experiment [8], in experiment [9], in experiment [10], in [11] and in experiment [12] was inactive. Also, the result in experiment [13], in [14], in [15], in [16], in experiment [18] and in experiment [19] was inactive. The AC50 in experiment [17] is 1.94 µM (active).
Consider `C=C(C)C(=O)O[C@H]1C[C@@H]2CC[C@@]1(C)C2(C)C`, for which the AC50 in [1] was 35.2 µM (active); in [2] it was 9.04 µM (active); in experiment [3] it was 12.1 µM (active); in [4], 29.4 µM (active); in [5], 35.3 µM (active); in experiment [6], 13.1 µM (active). The AC50 in [7] is 28.4 µM (active); in experiment [9], 20 µM (active); in experiment [10], 34.8 µM (active); in experiment [11], 34.8 µM (active); in [12], 26.4 µM (active); in experiment [13], 12.8 µM (active). In addition, the AC50 in experiment [14] was 28.8 µM (active); in [15] it was 16.9 µM (active); in experiment [16], 14.6 µM (active); in experiment [17], 20 µM (active); in experiment [18] it was 10.2 µM (active). The outcome in experiment [19] was inactive.
With `CC(=O)O[C@]1(C(C)=O)CC[C@H]2[C@@H]3C[C@H](C)C4=CC(=O)CC[C@]4(C)[C@H]3CC[C@@]21C`, the outcome in experiment [1], in experiment [2], in experiment [3], in experiment [4], in experiment [5] and in experiment [7] was inactive. For the same molecule, the result in experiment [8], in experiment [9], in experiment [10], in [11], in experiment [12] and in experiment [13] was inactive. Moreover, the result in [14], in experiment [16], in [17], in experiment [18] and in [19] was inactive. Further, the AC50 in [6] is 0.0802 µM (active); in [15] it was 2.55 µM (active).
In the case of `COC(=O)c1ccc(C)cc1`, the outcome in experiment [1], in [2], in [3], in [4], in experiment [5] and in experiment [6] was inactive. The outcome in experiment [7], in experiment [8], in experiment [9], in experiment [10], in experiment [11] and in experiment [12] was inactive. For the same molecule, the outcome in experiment [13], in experiment [14], in experiment [15], in experiment [16], in experiment [17] and in [18] was inactive. Further, in experiment [19], the result was inactive.
As to `CCn1c2ccccc2c2cc(N)ccc21`, the result in [1], in experiment [2], in experiment [3], in experiment [4], in [5] and in [6] was inactive. Besides, the result in experiment [7], in experiment [8], in experiment [9], in experiment [10], in experiment [11] and in experiment [13] was inactive. Besides, the result in [14], in experiment [15], in experiment [16], in experiment [17] and in [19] was inactive. Besides, the results for the AC50 in [12] and in [18] were 0.855 µM (active) and 1.49 µM (active), respectively.
